Assay outcomes: PubChem BioAssay, Buhrlage Lab, Dana-Farber Cancer Institute and Novartis Institutes for BioMedical Research (Cambridge, Mass)
In the library only some 5% were active in any assay of this set; here they are far more common.
USP8 block: inhibitors of human USP8 deubiquitinase | P40818 | purified USP8, Ub-rhodamine cleavage fluorescence, 30 min | inhibition, % at 20 µM | 4.2% of 47,000 active | AID 1645853
USP10 block: inhibitors of human USP10 deubiquitinase. Q14694. purified USP10, Ub-rhodamine fluorescence, 60 min. inhibition, % at 20 µM. 1.1% of 47,000 active
USP7 inh: blocks human USP7 ubiquitin-rhodamine cleavage | Q93009 | purified USP7, Ub-rhodamine cleavage fluorescence | inhibition, % at 20 µM | 0.3% of 47,000 active | AID 1645854
UCHL1 inh: blocks human UCHL1 ubiquitin-rhodamine cleavage. inhibition, % at 20 µM. purified UCHL1, Ub-rhodamine cleavage fluorescence. AID 1645859. 0.2% of 47,000 active. P09936
* hit, by the source's call. Rule as the data show it: active = inhibition above about 30%; inactive = the rest.

SMILES	USP8 block	USP10 block	USP7 inh	UCHL1 inh
O=C(Nc1ccc(NS(=O)(=O)c2ccc3c4c(cccc24)CC3)cc1)c1ccccc1	43*	-4	3	0
CN1C(=O)COc2cc(-c3noc(C(=O)NCc4ccc(F)cc4)n3)ccc21	41*	55*	9	4
COc1cc(OCC(=O)NC(C)C)cc2c1C(=O)O[C@@H](C)CCCC(=O)CCCCC2	1	-3	3	0
CCc1nnc(-c2cc(S(=O)(=O)N3CCN(c4ccccn4)CC3)c[nH]2)o1	40*	23	9	3
Cn1c(SCc2nc3ccccc3c(=O)[nH]2)nc2ccccc21	34*	-4	-3	-10
COc1cc(C2CCN(C(=O)c3ccccc3)CC2)on1	32*	2	-1	0
Cc1ccccc1N(CC(=O)N(C)Cc1ccccc1)c1nc2ccccc2s1	12	12	-3	10
Cc1ccc2[nH]c3c(=O)n(CCc4ccc(O)cc4)cnc3c2c1	14	-2	7	3
CC(C)OC(=O)c1cc2c(ccn2C)n1CC(=O)N1CCCC1	-13	-6	-11	-9
COc1ccc(C2Nc3ccccc3C(=O)N2c2ccc3c(c2)OCO3)cc1O (stereo unspecified)	57*	-1	-2	3
O=c1c(-c2nc(C3CC3)no2)cccn1Cc1nc(-c2ccccc2F)no1	-20	-7	-30	-48
O=C(Oc1ccc(-c2nccc(-c3cccs3)n2)cc1)c1ccco1	36*	5	9	5
Fc1ccc(N/C=C/c2ncc(C(F)(F)F)cc2Cl)cc1	72*	-11	-2	-4
CN(C)c1ccc(CNC(=O)c2nnc(C(=O)Nc3ccccc3)s2)cc1	37*	14	18	0
COC(=O)c1ccc(N2CCN(C(C)=O)CC2)c(NC(=O)c2ccc(OCc3ccccc3)cc2)c1	20	4	8	10
O=c1[nH]c(C2CCN(S(=O)(=O)c3ccc(S(=O)(=O)NC4CCCCC4)cc3)CC2)nc2c1nnn2Cc1c(F)cccc1Cl	24	45*	15	6
O=C(CCCn1c(=O)c2ccccc2n(CC(=O)N2CCN(c3ccccc3)CC2)c1=O)NCc1ccco1	36*	-1	-3	4
CC(=O)Nc1cccc(NC(=O)CSc2ccc(-c3ccc4c(c3)OCO4)nn2)c1	33*	19	5	-2
O=C(Nc1ccccc1)Nc1ccc2nc3n(c(=O)c2c1)CCCC3	-20	-6	-5	0
CN1CCN(CCc2nc3cc(NC(=O)C4CCCCC4)ccc3n2C)CC1	-2	-1	-12	-5
COc1ccc(C(=O)Nc2ccc3c(c2)N(C(=O)C2CC2)CCC3)cc1OC	15	0	3	3
O=C(NC(Cc1ccccc1)c1nc2ccccc2[nH]1)c1ccc2ccccc2n1 (stereo unspecified)	12	2	9	3
c1ccc2oc(CN3CC[C@H](c4nnc(-c5ccncc5)o4)C3)cc2c1	34*	-6	-10	-2
COC(=O)CN1C(=O)CC(C)(C)S(=O)(=O)c2ccccc21	0	1	1	-1
Cc1ccccc1Cn1c(=O)n(CCCC(=O)N2CCc3ccccc3C2)c(=O)c2ccccc21	9	17	4	4
SMILES	USP8 block	USP10 block	USP7 inh	UCHL1 inh
Cc1ccc(-n2nc(C(=O)Nc3ccc(C)cn3)c3ncn(C)c(=O)c32)cc1	72*	31*	30	14
CC(=O)c1ccc(S(=O)(=O)N2CCC3(CC2)NC(=O)c2ccccc2N3)cc1	33*	21	8	0
O=C(CSc1ccc2nnc(-c3ccccc3)n2n1)c1ccccc1	79*	2	6	3
O=C(CCCc1nnc2c(=O)n(-c3cccc(F)c3)ccn12)NCCc1ccccc1	-2	-5	3	-3
Cc1ccc(/C=C/c2nc3ccccc3n2S(=O)(=O)c2ccc3c(c2)OCCO3)cc1	17	8	9	4
CCOc1ccc(NCc2nc3ccccc3n2Cc2ccccc2)cc1	42*	2	-32	3
O=C(NC[C@H]1OC[C@@H]2CCN(c3ncccn3)C[C@@H]21)c1ccco1	2	1	3	3
C[C@@H]1CO[C@@H]2C3=C(C(=O)C=CC3=O)[C@H]3OC(=O)[C@@H]4CCC5[C@@H]1CCC52C34 (stereo partly specified)	34*	34*	-34	11
COc1cccc(C(=O)Nc2cccn3nc(C)nc23)c1	12	1	3	1
Cc1ccc(NC(=O)CSc2ccccc2C(=O)Nc2ccc3c(c2)NC(=O)C(C)O3)cc1 (stereo unspecified)	37*	-8	-1	-2
CCOC(=O)N1CCN(C(=O)Cc2csc(NC(=O)c3ccc(=O)[nH]c3)n2)CC1	5	-9	7	2
COc1ccccc1CC(=O)N1CCN(c2cccc3[nH]ccc23)CC1	58*	-6	-5	-1
COc1ccc(OC)c(C2c3[nH]c4ccccc4c3C[C@@H]3C(=O)N(CCCN4CCOCC4)CC(=O)N23)c1 (stereo partly specified)	-22	-7	0	-1
O=C(c1[nH]nc2c1COc1ccccc1-2)N1CCN(c2ncccn2)CC1	12	18	-7	1
CCOC(=O)c1cnc2c(cnn2C)c1NCc1cccc(C(F)(F)F)c1	37*	14	9	7
NS(=O)(=O)c1ccc(CCNC(=O)CSc2nc3ccccc3c(=O)n2Cc2ccc3c(c2)OCO3)cc1	53*	27	6	-1
Cc1noc(-c2cc(=O)n(CC(=O)NC3CCCC3)c3ccccc23)n1	35*	4	5	3
CCc1cccc(NC(=O)N2CCCn3c(CN4CCCCC4)nnc3C2)c1	-23	0	-2	-4
COc1ccc(Cc2nnc(Nc3ccc(F)cc3)[nH]c2=O)cc1	52*	25	8	0
Cn1c(=O)c(C(=O)Nc2cccc(F)c2)c(O)c2ccccc21	0	0	0	0
Cc1nn2c(C)c(C(=O)NCc3ccc4c(c3)OCO4)cnc2c1-c1ccccc1	11	2	-2	-2
COc1ccc(Nc2cc(-c3cccc(C(F)(F)F)c3)nc(-c3ccncc3)n2)cc1	38*	-3	3	-1
CC(C)c1nc2sc3c(SCc4ccccc4Cl)ncnc3c2c2c1CCC2	0	3	3	1
CCN1c2ccc(S(=O)(=O)N3CCOCC3)cc2N(Cc2c(F)cccc2F)C1C (stereo unspecified)	-26	1	2	-2
CO/C1=C\C(C)=C/[C@@H](C)[C@@H](O)[C@@H](C)C/C(C)=C/C=C/[C@H](OC)[C@@H]([C@@H](C)[C@@H](O)[C@H](C)[C@@]2(O)C[C@@H](OC(=O)/C=C/C(N)=O)[C@H](C)[C@@H](C(C)C)O2)OC1=O	3	28	16	1
O=C(NCCCn1ccnc1)C1Cc2c(ccc3ccccc23)O1 (stereo unspecified)	0	-1	2	0
COc1ccc2cc(C(=O)N3CCC(C(C)C(=O)NCc4ccc(F)cc4)CC3)[nH]c2c1 (stereo unspecified)	-23	13	1	-3
Cc1nc2ncccc2c(=O)n1-c1ccc(NC(=O)c2ccc(F)cc2F)cc1	19	3	7	2
